# Measured values: PubChem BioAssay
# Activity calls are given as the source filed them.
# Key:
# [1] = optical density shifts of acrAB sulA E. coli – strain DRC41, OD650, 48 h, E. coli filamentation inducer project, primary screen (AID 1152); conditions: higher = more signal, called active from +8 up or from −8 down;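 also: E. coli MC1000 strain DRC41 lacking acrAB efflux pump and sulA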
# [2] = probe aLefty1 binding on compound microarray – biochemical, small-molecule microarray, 635/667 nm fluorescence, primary screen (AID 1153); conditions: higher = more signal;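 also: score merges spot fluorescence with signal-to-noise ratio from the scanned slide images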
# [3] = plasmodial surface anion channel blockers, osmotic lysis – cell-based, P. falciparum Indochina, OD700, 1 h, primary screen (AID 1154); conditions: P. falciparum Indochina infected RBC osmotic lysis, higher = more signal, called active from +8 up or from −8 down
# [4] = plasmodial surface anion channel blockers, osmotic lysis – cell-based, P. falciparum Indochina, OD700, 2 h, primary screen (AID 1155);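 also: lysis reports solute entry through the parasite surface anion channel PSAC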; conditions: P. falciparum Indochina infected erythrocytes, higher = more signal, called active from +8 up or from −8 down
# [5] = changes in parasitized red cell lysis, either direction – P. falciparum Indochina, OD700, 3 h, PSAC antagonist project, primary screen (AID 1156); conditions: P. falciparum-infected erythrocytes, osmotic lysis, higher = more signal, called active from +8 up or from −8 down
# [6] = plasmodial surface anion channel blockers, osmotic lysis – cell-based, P. falciparum Indochina, OD700, 18 h, primary screen (AID 1157); conditions: P. falciparum Indochina infected erythrocytes, osmotic lysis OD700, 18 h; higher = more signal, called active from +8 up or from −8 down
# [7] = S6 kinase pathway phospho-S6 level changes – cell-based, A549, cytoblot, luminescence, serum-stimulated, primary screen (AID 1158); conditions: 5 h, higher = more signal;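 also: serum-stimulated A549 lung adenocarcinoma cells; signal is phosphorylated S6 detected by cytoblot immunostaining with HRP secondary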
# [8] = molecular target: NADPH oxidase 2 (Homo sapiens) (UniProt P04839); experiment: compounds shifting NOX2 Amplex Red fluorescence – cell-based, HEK293-NOX2, PMA-stimulated, NOX inhibitor project, primary screen (AID 1159); conditions: 45 min, higher = more signal, called active from +8 up or from −8 down; also: test concentration not given here
# NADPH oxidase 2 (Homo sapiens), sequence (P04839 whole entry, looked up): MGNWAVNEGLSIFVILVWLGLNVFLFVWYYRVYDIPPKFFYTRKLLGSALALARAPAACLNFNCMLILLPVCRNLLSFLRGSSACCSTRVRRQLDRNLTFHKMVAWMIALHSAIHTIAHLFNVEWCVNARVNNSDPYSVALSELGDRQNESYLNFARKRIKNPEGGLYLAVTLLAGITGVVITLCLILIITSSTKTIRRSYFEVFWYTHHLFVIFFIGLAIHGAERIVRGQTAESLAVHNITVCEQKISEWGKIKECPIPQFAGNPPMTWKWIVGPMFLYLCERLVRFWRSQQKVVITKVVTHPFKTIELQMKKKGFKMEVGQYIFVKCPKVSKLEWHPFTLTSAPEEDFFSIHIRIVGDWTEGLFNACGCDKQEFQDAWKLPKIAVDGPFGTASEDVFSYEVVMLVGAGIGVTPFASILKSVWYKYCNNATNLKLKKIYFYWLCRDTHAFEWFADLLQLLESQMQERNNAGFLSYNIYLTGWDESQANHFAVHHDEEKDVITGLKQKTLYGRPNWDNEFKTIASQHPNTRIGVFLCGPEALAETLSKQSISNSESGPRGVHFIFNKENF
# [9] = molecular target: NADPH oxidase 4 (Homo sapiens) (UniProt Q9NPH5); experiment: compounds shifting NOX4 Amplex Red fluorescence – cell-based, HEK293-NOX4, tetracycline-induced, NOX inhibitor project, primary screen (AID 1160); conditions: HEK293-NOX4, Amplex Red H2O2 fluorescence, 45 min; higher = more signal, called active from +8 up or from −8 down
# NADPH oxidase 4 (Homo sapiens), sequence (Q9NPH5 whole entry, looked up): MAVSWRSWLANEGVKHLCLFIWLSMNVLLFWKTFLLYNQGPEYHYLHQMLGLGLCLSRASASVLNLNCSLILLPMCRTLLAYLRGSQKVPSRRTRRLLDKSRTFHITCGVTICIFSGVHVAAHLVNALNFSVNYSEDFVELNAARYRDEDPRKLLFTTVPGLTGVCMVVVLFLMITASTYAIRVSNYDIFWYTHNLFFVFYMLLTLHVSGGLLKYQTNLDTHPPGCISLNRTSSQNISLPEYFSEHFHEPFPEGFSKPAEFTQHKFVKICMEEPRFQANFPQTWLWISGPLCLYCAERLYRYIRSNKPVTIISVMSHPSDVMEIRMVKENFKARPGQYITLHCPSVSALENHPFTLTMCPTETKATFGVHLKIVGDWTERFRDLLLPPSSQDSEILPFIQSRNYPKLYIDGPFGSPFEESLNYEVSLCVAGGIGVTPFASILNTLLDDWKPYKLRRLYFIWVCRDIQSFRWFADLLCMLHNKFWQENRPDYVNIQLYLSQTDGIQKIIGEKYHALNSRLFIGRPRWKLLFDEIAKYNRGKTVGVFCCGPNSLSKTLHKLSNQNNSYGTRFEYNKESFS
# [10] = molecular target: NADPH oxidase 5 (Homo sapiens) (UniProt Q96PH1); experiment: compounds shifting NOX5 Amplex Red fluorescence – cell-based, HEK293-NOX5, NOX inhibitor project, primary screen (AID 1161); conditions: HEK293-NOX5, ionomycin, 45 min, higher = more signal
# NADPH oxidase 5 (Homo sapiens), sequence (Q96PH1 whole entry, looked up): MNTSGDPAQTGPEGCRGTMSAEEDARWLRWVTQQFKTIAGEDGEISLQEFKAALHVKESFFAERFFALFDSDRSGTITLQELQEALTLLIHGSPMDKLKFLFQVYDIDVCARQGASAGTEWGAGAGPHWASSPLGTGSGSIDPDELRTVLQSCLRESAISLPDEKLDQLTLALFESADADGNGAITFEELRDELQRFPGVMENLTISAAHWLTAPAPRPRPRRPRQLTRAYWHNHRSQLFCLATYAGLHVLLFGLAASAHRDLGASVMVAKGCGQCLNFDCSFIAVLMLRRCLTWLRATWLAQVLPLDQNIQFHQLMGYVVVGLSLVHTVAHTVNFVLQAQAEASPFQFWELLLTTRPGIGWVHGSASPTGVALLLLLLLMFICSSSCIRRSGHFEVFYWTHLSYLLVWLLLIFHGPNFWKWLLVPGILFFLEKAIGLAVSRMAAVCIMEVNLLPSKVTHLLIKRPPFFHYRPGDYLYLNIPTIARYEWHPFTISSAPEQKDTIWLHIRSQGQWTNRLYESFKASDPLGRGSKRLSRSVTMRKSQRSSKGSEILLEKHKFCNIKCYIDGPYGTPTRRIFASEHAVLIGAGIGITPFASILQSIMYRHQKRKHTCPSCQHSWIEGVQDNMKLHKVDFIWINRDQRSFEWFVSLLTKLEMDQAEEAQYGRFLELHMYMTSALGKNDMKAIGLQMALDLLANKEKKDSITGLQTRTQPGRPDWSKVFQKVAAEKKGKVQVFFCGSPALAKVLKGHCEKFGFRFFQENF
# [11] = compound effects on lung adenocarcinoma cell viability – A549, calcein-AM fluorescence, 48 h, basal, profiling panel (AID 1162); conditions: higher = more signal; also: test concentration not given here
# [12] = compound effects on differentiated 3T3-L1 adipocyte viability – cell-based, 3T3-L1 adipocytes, calcein-AM fluorescence, 48 h, basal, profiling panel (AID 1163); conditions: 3T3-L1 adipocytes viability, higher = more signal; also: test concentration not given here
# [13] = compound effects on hepatocellular carcinoma cell viability – HepG2, calcein-AM fluorescence, 48 h, basal, profiling panel (AID 1164); conditions: higher = more signal; also: test concentration not given here
# [14] = compound effects on multiple myeloma cell viability – MM1S, calcein-AM fluorescence, 48 h, basal, profiling panel (AID 1165); conditions: higher = more signal; also: test concentration not given here
# [15] = calcein-AM signal in unstimulated myeloma cells – cell-based, calcein-AM fluorescence, 48 h, PK04 Diversity Set, profiling panel (AID 1166); conditions: RPMI8226 myeloma viability, higher = more signal;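 also: cells grown under basal conditions without added stimulus; test concentration not given here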
# [16] = JC-1 mitochondrial signal, unstimulated HepG2 cells – cell-based, JC-1 fluorescence, 24 h, 100 nL compound, profiling panel (AID 1167); conditions: HepG2 mitochondrial potential, higher = more signal; also: test concentration not given here
# [17] = JC-1 mitochondrial signal, unstimulated adipocytes – cell-based, JC-1 fluorescence, 3T3-L1 adipocytes, 24 h, 100 nL compound, profiling panel (AID 1168); conditions: JC-1 mitochondrial fluorescence, higher = more signal, called active from +8 up or from −8 down; also: test concentration not given here
# [18] = JC-1 mitochondrial signal, unstimulated myeloma cells – cell-based, JC-1 fluorescence, RPMI8226, 24 h, 100 nL compound, profiling panel (AID 1169); conditions: JC-1 mitochondrial potential fluorescence, higher = more signal; also: test concentration not given here
# [19] = JC-1 mitochondrial signal, unstimulated MM1S myeloma – cell-based, JC-1 fluorescence, 24 h, 100 nL compound, profiling panel (AID 1170); conditions: MM1S mitochondrial potential, higher = more signal; also: test concentration not given here
# [20] = resazurin metabolic signal in A549 cells – cell-based, resazurin fluorescence, 24 h, PK04 Diversity Set, profiling panel (AID 1171); conditions: A549 viability, higher = more signal, called active from +8 up or from −8 down; also: test concentration not given here
SMILES,z-score [1],composite z-score [2],z-score [3],z-score [4],z-score [5],z-score [6],z-score [7],z-score [8],z-score [9],z-score [10],z-score [11],z-score [12],z-score [13],z-score [14],z-score [15],z-score [16],z-score [17],z-score [18],z-score [19],z-score [20]
CC1CC/C=C\[C@H]2OC34C=CCN(Cn5nnc6ccccc65)C(=O)[C@H]3N(CCCCCO)C(=O)[C@@H]4C2C(=O)O1 (stereo not given in full),0.996 (inactive),-0.624,0.586 (inactive),0.253 (inactive),0.193 (inactive),0.626 (inactive),0.0478,0.664 (inactive),0.341 (inactive),1.68,-0.306,0.393,-0.841,1.4,-0.0074,0.944,0.516 (inactive),0.727,-0.124,0.411 (inactive)
O=C1C[C@@](C(=O)NCc2ccccc2)(c2ccc([N+](=O)[O-])cc2)[C@@H](c2ccc(CO)cc2)N1CC12CC3CC(CC(C3)C1)C2,0.874 (inactive),-0.287,5.33 (inactive),0.786 (inactive),3.76 (inactive),0.674 (inactive),-0.0355,0.208 (inactive),-0.821 (inactive),1.1,-0.702,0.0687,-0.487,-2.81,-4.32,2.17,0.112 (inactive),-0.552,-1.2,-3.09 (inactive)
COC(=O)[C@@]1(Cc2ccc(OC)cc2)[C@H]2c3cc(C(=O)N4CCCC4)n(Cc4nc5ccccc5[nH]4)c3C[C@H]2CN1C(=O)c1ccccc1,-0.945 (inactive),0.388,6.92 (inactive),1.2 (inactive),2.04 (inactive),1.03 (inactive),-0.0242,-0.034 (inactive),-0.0265 (inactive),-3.27,-0.43,0.685,-0.44,-2.01,-2.35,-0.128,-0.773 (inactive),-0.764,-0.816,0.161 (inactive)
CC[C@@H]1C=C(C(=O)O)[C@H](c2cccc3ccccc23)N1S(=O)(=O)c1ccc(C)cc1,-0.453 (inactive),0.0774,1.26 (inactive),1.2 (inactive),-0.129 (inactive),0.708 (inactive),-0.769,0.338 (inactive),-0.931 (inactive),0.133,-1.17,-0.101,0.338,-0.585,-0.392,-0.384,0.291 (inactive),1.17,-1.16,-0.376 (inactive)
C=CCC(OC(C)=O)[C@@H]1[C@@H](N(Cc2ccc(-c3cccc(C(F)(F)F)c3)o2)C(=O)c2cccc3ccccc23)c2cc(OCCCO)ccc2N1C(=O)Cc1ccc2ccccc2c1 (stereo not given in full),-0.599 (inactive),-0.147,0.877 (inactive),-0.397 (inactive),1.31 (inactive),-0.449 (inactive),0.359,-2.15 (inactive),-0.933 (inactive),-1.04,-0.285,0.784,-0.0575,-0.564,-2.04,1.1,-0.62 (inactive),-0.0209,-0.0374,-0.0845 (inactive)
C[N+](C)(C)CCCC[C@@H]1NC(=O)[C@@H]2C[C@H](C(=O)NCCCCCN)[C@H](c3ccc(O)cc3)N2C1=O,1.31 (inactive),0.906,0.455 (inactive),0.0158 (inactive),-0.284 (inactive),-1.78 (inactive),0.612,-0.102 (inactive),-0.316 (inactive),1.33,1.01,0.641,0.383,0.312,0.828,1.79,-0.13 (inactive),0.243,0.41,-0.0115 (inactive)
CC(c1ccccc1)C(O)C1C=CC2C(=O)N(c3ccccc3)C(=O)C2N1Nc1ccccc1 (stereo not given),-1.08 (inactive),1.05,4.6 (inactive),0.386 (inactive),2.47 (inactive),-1.35 (inactive),1.95,-3.18 (inactive),-4.79 (inactive),-5.54,-0.477,0.618,-0.645,-0.476,-0.823,-2.36,-0.266 (inactive),-0.814,-0.547,-1.15 (inactive)
CN1C(=O)C2C=CC(C(O)c3c(F)cccc3Cl)N(NC(=O)OC(C)(C)C)C2C1=O (stereo not given),-0.963 (inactive),0.343,-0.332 (inactive),0.119 (inactive),-0.46 (inactive),0.58 (inactive),-1.11,-1.06 (inactive),-0.495 (inactive),-1.03,-0.646,-0.204,-0.482,-0.208,-1.64,-1.25,-0.555 (inactive),-0.715,0.925,0.143 (inactive)
CN(C)CCCCCCNC(=O)[C@@H]1C[C@@H]2C(=O)N3CCC[C@H]3C(=O)N2[C@@H]1c1ccc(O)cc1,1.12 (inactive),0.457,0.974 (inactive),-1.24 (inactive),1.09 (inactive),-1.93 (inactive),1.12,-0.245 (inactive),-0.176 (inactive),0.884,1.26,1.09,0.773,0.581,-0.586,1.06,0.342 (inactive),-0.689,-0.78,-0.908 (inactive)
C=C(/C(=C/C[C@H](OC(=O)c1ccncc1)c1ccc(OCCO)cc1)c1cc(C(=O)OC)ccc1OC)C(C)C,0.936 (inactive),0.0455,14.5 (active),1.19 (inactive),1.29 (inactive),-1.07 (inactive),0.622,-1.78 (inactive),-0.754 (inactive),-2.43,0.0699,1.62,-0.274,-0.158,-1.9,0.751,0.111 (inactive),-0.143,0.503,0.827 (inactive)
